In PubChem BioAssay AID651707 (NMMLSC, 2012):
The whole screen tested about 2,300 compounds, of which about 170 (7.4%) were called active.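 Rule for the calls: active = over 5% cells positive for green fluorescent reporter, or over 2% positive for both it and APC stain; inactive = the rest, inconclusive results apart.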 Not all results are given here.

assay: fluorescent artefacts in myeloid progenitor cells – cell-based, flow cytometry, GFP/APC, Cherry Pick01, artefact control for AML myeloid differentiation project, confirmation (AID 651707); conditions: ER-HoxA9 myeloid progenitors, no estrogen, GFP autofluorescence flow cytometry, stronger effect = higher value; double positive: measured here: double positive GFP/APC population; fluorescence response: vehicle wells 0%, positive control 100%;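 for double positive: share of cells both GFP positive and bound by Mac1 APC antibody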;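 for fluorescence response: range taken on the double positive population between DMSO and positive control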

Row | SMILES | fluorescence response | double positive
1 | Cc1ccc(C)c(S(=O)(=O)N2CCN(c3ncnc4sccc34)CC2)c1 | 0% (inactive) | 
2 | CN(C(=O)CSc1nnc(C2CC2)n1C)C1CCCc2ccccc21 (configuration not stated) | 0% (inactive) | 
3 | CC#CC[N+](C)(C)CCCCCC | 0% (inactive) | 
4 | CC(CNc1ccc([N+](=O)[O-])cc1)NC(=O)c1ccccc1Br (configuration not stated) | 0.4% (inactive) | 
5 | COc1ccc(C2CC(c3cccc(OC)c3)=NN2c2ccc(S(N)(=O)=O)cc2)cc1 (configuration not stated) | 0.5% (inactive) | 
6 | COc1cc(/C=C2/SC(=S)N(Cc3ccccc3)C2=O)cc(OC)c1O | 97.2% (active) | 
7 | CN1CCC(CN)(N2CCN(c3ccccc3)CC2)CC1 | 0.6% (inactive) | 
8 | CC(C)C(=O)N1CCN(c2nc(-c3ccccc3)c3c(c2C#N)CC(C)(C)OC3)CC1 | 0% (inactive) | 
9 | O[C@H]1C[C@H](c2ccc(Cl)cc2)N(Cc2cccs2)C[C@@H]1n1cc(C2CC2)nn1 | 0.5% (inactive) | 
10 | CN(C(=O)c1cccc([N+](=O)[O-])c1)c1ccccc1C(=O)NCc1ccccc1 | 0.4% (inactive) | 
11 | CC(C)CNC(=O)COC(=O)/C=C/c1ccccc1[N+](=O)[O-] | 0% (inactive) | 
12 | Cc1cccc(C)c1NC(=O)CCS(=O)(=O)c1cccc2nsnc12 | 0% (inactive) | 
13 | Cc1nc(C)c(-c2nnc(-c3cccc(S(=O)(=O)N(C)C)c3)o2)cc1C(=O)NN | 0.7% (inactive) | 
14 | COCCCn1c(=O)/c(=C/c2ccccc2OC(C)C)s/c1=C(\C#N)C(=O)Nc1ccc(C(=O)O)cc1 | 0% (inactive) | 
15 | COc1ccc(C(C(=O)NCc2ccccc2)n2c(=O)c(-c3ccccc3)nc3ccccc32)cc1 (configuration not stated) | 0.7% (inactive) | 
16 | COc1ccc(-c2ccc(OC(=O)NC3CCS(=O)(=O)C3)cc2)cc1 (configuration not stated) | 0.7% (inactive) | 0.4%
17 | O=C(Cn1cc(-c2nnnn2-c2ccc(Cl)cc2)c(=O)c2ccccc21)c1ccccc1 | 0% (inactive) | 
18 | CCc1noc(C)c1C(=O)Nc1nc(-c2ccccc2)cs1 | 1% (inactive) | 
19 | CCOC(=O)c1c(-c2ccccc2)oc2ccc(OCC(=O)NN)cc12 | 0% (inactive) | 
20 | CCC1CCCCN1CCCNC(=O)Cn1nc(-c2ccccc2)ccc1=O (configuration not stated) | 0% (inactive) | 
21 | Cc1cccc(OCC(O)CN2CCN(CCN3C(=O)c4cccc5cccc(c45)C3=O)CC2)c1C (configuration not stated) | 0% (inactive) | 
22 | C/C(=C\c1ccccc1)C1NC(=O)c2c(sc3c2CCCC3)N1 (configuration not stated) | 0% (inactive) | 
23 | Cc1ccc(OS(=O)Nc2cccc3nccnc23)cc1 (configuration not stated) | 0% (inactive) | 
24 | N#CC1=C(N)Oc2c(sc3ccccc23)C1c1ccco1 (configuration not stated) | 0% (inactive) | 
25 | COc1cc(/C=C(\C#N)c2nc3ccccc3[nH]2)ccc1O | 36.7% (active) | 
26 | O[C@H]1CN(Cc2cccs2)[C@@H](c2ccc(Cl)cc2)C[C@@H]1n1cc(C2CC2)nn1 | 0% (inactive) | 

Row | SMILES | fluorescence response | double positive
27 | CSc1nnc(-c2ccncc2)n1CCCN1CCCC1=O | 0% (inactive) | 
28 | CCCCSc1nc2c(c(=O)n1CC)SC(C)C2 (configuration not stated) | 0% (inactive) | 
29 | CCOc1ccc(NC(=O)CSc2nc3c(c(=O)n2-c2ccccc2OC)SCC3)cc1 | 0.5% (inactive) | 
30 | CCN(CC)C(=O)CSC(Nc1cccc(F)c1)=C(C#N)C#N | 7.7% (active) | 
31 | CC(=O)N1c2ccc(S(=O)(=O)N3CCCC(C(=O)Nc4cccc(F)c4)C3)cc2CC1C (configuration not stated) | 0% (inactive) | 
32 | Cc1ccc2c(c1)C1C[N+](C)(CC(=O)c3ccccc3)CCC1N2C(=O)c1ccccc1Cl (configuration not stated) | 0% (inactive) | 
33 | COc1ccc(S(=O)(=O)N2CCC(C(=O)N3CCc4ccccc4C3)CC2)cc1OC | 0% (inactive) | 
34 | O=C(CN1CCN(C2CCCCC2)CC1)Nc1ccccc1N1CCCCC1 | 0% (inactive) | 
35 | Cc1cc(NC(=O)CSc2nc(C(C)C)nc3sc4c(c23)CCC(C)C4)no1 (configuration not stated) | 1.4% (inactive) | 
36 | Cc1ccc(C(=O)NC2CCCC(C)C2C)cc1S(=O)(=O)N1CCCCC1 (configuration not stated) | 0% (inactive) | 
37 | Fc1cccc(Cl)c1CSc1ccc(-c2ccco2)nn1 | 0.5% (inactive) | 0.2%
38 | CC1(C)CC(=O)C2=C(C1)Nc1cc(C(=O)c3ccccc3)ccc1NC2c1ccccn1 (configuration not stated) | 0.4% (inactive) | 
39 | CCOC(=O)C(C(=O)OCC)C(C#N)c1ccccc1 (configuration not stated) | 0% (inactive) | 
40 | O=C(CN1C(=O)NC(Cc2c[nH]c3ccccc23)C1=O)Nc1ccccc1C(F)(F)F (configuration not stated) | 0% (inactive) | 
41 | Cc1nn(-c2ncccn2)c2c1C(=O)CC(C)(C)C2Br (configuration not stated) | 0% (inactive) | 
42 | Cc1cc(C)c(-c2csc(NC(=O)CCCc3nc4ccccc4c(=O)[nH]3)n2)c(C)c1 | 2.2% (inactive) | 
43 | COc1ccccc1CNC(=O)c1cc(-c2cc(Cl)ccc2C)n[nH]1 | 0% (inactive) | 
44 | Nc1ccc2nc3c(=O)[nH]c(=S)[nH]c3nc2c1 | 0% (inactive) | 
45 | Clc1ccc(-c2nnc(SCc3nc4ccccc4s3)o2)cc1 | 0% (inactive) | 
46 | Cc1ccc(Nc2cc(C)nc3c(C)ccc([N+](=O)[O-])c23)cc1 | 6.7% (active) | 
47 | COc1ccccc1NC(=O)c1cc(Cl)nnc1Cl | 0.6% (inactive) | 
48 | Cc1cccc(-n2c(SCC(=O)Nc3cccc(S(=O)(=O)NC4=NCCCCC4)c3)nc3ccccc3c2=O)c1C | 0% (inactive) | 
49 | Cc1ccc2c(c1)c1ncn(Cc3ccc(F)cc3)c(=O)c1n2C | 0% (inactive) | 
50 | O=C(CCCN1C(=O)CCC1=O)Nc1ccc(Cl)c(C(F)(F)F)c1 | 0% (inactive) | 
51 | O=S(=O)(NCc1cccnc1)c1ccc(Cl)nc1 | 0.4% (inactive) | 
52 | CCOC(=O)c1c(-c2cccc(C)c2)csc1NC(=O)c1c(-c2ccccc2)noc1C | 0% (inactive) | 

Row | SMILES | fluorescence response | double positive
53 | CCc1c(C)sc(NC(=O)c2cccs2)c1C(N)=O | 0% (inactive) | 
54 | CC(C)CC(COCc1ccc(Cl)cc1)N1CCN(C(=O)c2ccc(C(F)(F)F)cc2)CCC1=O (configuration not stated) | 0% (inactive) | 
55 | CC(=O)Nc1ccc(S(=O)(=O)Nc2ccc(N3CCOCC3)c(F)c2)cc1 | 0.8% (inactive) | 0.2%
56 | CC(C)OC(=O)CN1C(=O)C(=O)c2ccccc21 | 0.5% (inactive) | 
57 | O=C(NC(=O)c1ccccc1)Nc1ccccc1O | 1.3% (inactive) | 
58 | CC1=C(C(N)=O)C(c2ccc3c(c2)OCO3)n2nc(-c3cccc(C)c3)nc2N1 (configuration not stated) | 0% (inactive) | 
59 | Nc1nc(Nc2ccccc2F)nc(NC2CCCCC2)c1[N+](=O)[O-] | 0% (inactive) | 
60 | Cc1cc(C)n(C(=O)c2ccc(C)c(S(=O)(=O)N3CCOCC3)c2)n1 | 2.3% (inactive) | 
61 | COc1ccc(-c2nnc(SCC(=O)c3cccs3)o2)c(OC)c1 | 3.4% (inactive) | 
62 | Cc1ccc2nc(-c3ccccn3)cc(C(=O)Nc3ccc4c(c3)OCO4)c2c1 | 0% (inactive) | 
63 | Cc1ccc(-c2nc(C#N)c(NCCCn3ccnc3)o2)cc1 | 0.3% (inactive) | 
64 | O=C(Nc1ccccc1N1CCN(c2ccccc2)CC1)c1cccc(F)c1 | 0% (inactive) | 
65 | Cc1nn(-c2cc(Cl)ccc2N)c(=O)c2ccccc12 | 0% (inactive) | 
66 | Cc1cc(C)c(S(=O)(=O)NCC2CCC(C(=O)NCc3ccc4c(c3)OCO4)CC2)c(C)c1 (configuration not stated) | 0.2% (inactive) | 
67 | CCN(CC)c1ccc(/C=N/NC(=O)CNC(=O)c2cccs2)cc1 | 0% (inactive) | 
68 | CC(=O)Nc1ccc(S(=O)(=O)Nc2ccc(N3CCCCC3)cc2)cc1 | 10.5% (active) | 10.5%
69 | COc1ccccc1N1CCN(C(=O)c2cc(-c3ccc(Br)cc3)on2)CC1 | 0.3% (inactive) | 
70 | CN1OC(COC(=O)c2ccc(Cl)cc2)CC1c1ccccc1 (configuration not stated) | 0.3% (inactive) | 
71 | C=CCNc1nnc(SCC(=O)N2CCCCC2)c2ccccc12 | 0.3% (inactive) | 
72 | O=c1oc2ccccc2cc1-c1csc(Nc2ccc(O)cc2)n1 | 55.3% (active) | 
73 | Cn1c(CNC(=O)c2ccccc2F)nnc1SCc1ccc(F)cc1 | 0% (inactive) | 
74 | O=C1c2ccccc2C(=O)N1Cc1cc(-c2ccccc2Cl)no1 | 0% (inactive) | 
75 | Cc1c(C(=O)OCC(=O)N(CCC#N)c2ccccc2)oc2c1ccc1ccccc12 | 0% (inactive) | 
76 | CCOC(=O)C1=C(CN2CCc3ccccc32)NC(=O)NC1c1cccc([N+](=O)[O-])c1 (configuration not stated) | 0% (inactive) | 
77 | N#C/C(=C/c1ccc(N2CCCCC2)o1)C(=O)NCCc1c[nH]c2ccccc12 | 64.7% (active) | 
78 | CCN(CC)CC(=O)c1c[nH]c2ccc(OC)cc12 | 0.3% (inactive) | 

Row | SMILES | fluorescence response | double positive
79 | CC(C)c1nc2ccc(C(=O)O)cc2[nH]1 | 0.4% (inactive) | 0.4%
80 | COc1ccc(C(=O)N(Cc2ccccc2)c2ccc(C)cc2)cc1S(=O)(=O)N1CCOCC1 | 1.5% (inactive) | 
81 | CCOC(=O)CC(=O)CSc1nc(-c2ccccc2)cc(-c2ccc(Cl)cc2)c1C#N | 0% (inactive) | 
82 | O=C(NCC1CCCCC1)NCC1CCCCC1 | 0.2% (inactive) | 
83 | COc1ccc(N(CC(=O)NC2CCCCCCC2)S(=O)(=O)c2c(C)nn(C)c2C)cc1 | 0% (inactive) | 
84 | COc1cccc(NC(=O)[C@H](Cc2c[nH]c3ccccc23)NC(=O)[C@@H]2Cc3ccccc3CN2)c1 | 0.6% (inactive) | 
85 | CNc1nc(=O)n(C2CCCO2)cc1C (configuration not stated) | 0% (inactive) | 
86 | Cc1ccc(-n2nc3cc(C)c(NC(=O)c4cccnc4)cc3n2)cc1 | 4.7% (inactive) | 
87 | COc1cccc(NC(=S)NCc2ccccn2)c1 | 0.3% (inactive) | 
88 | O=C(Nc1cccc2ncccc12)c1ccc(-c2ccc(Cl)cc2Cl)o1 | 0.6% (inactive) | 
89 | CCOC(=O)c1c(-c2ccc(C)cc2)csc1/N=C(\C)C1=C(O)c2ccccc2C1=O | 0% (inactive) | 
90 | COc1ccc2nc(N3CCN(C(=O)c4ccc([N+](=O)[O-])o4)CC3)sc2c1 | 0% (inactive) | 
91 | O=C(Nc1cccc(-c2nc3ncccc3o2)c1)c1ccco1 | 0.2% (inactive) | 
92 | COc1cc(N=Cc2c(O)[nH]c3ccccc23)cc(OC)c1OC | 0% (inactive) | 
93 | CCOc1ccc(C(=O)Nc2ccc(S(=O)(=O)NCC3CCCO3)cc2)cc1OCC (configuration not stated) | 0.3% (inactive) | 
94 | Cn1c2ccccc2c2cc(/C=C(\NC(=O)c3ccccc3)C(=O)NCC(=O)O)ccc21 | 0% (inactive) | 
95 | O=C(CN(c1ccccc1)S(=O)(=O)c1ccc(Cl)cc1)Nc1ccccc1C(=O)N1CCCC1 | 0% (inactive) | 
96 | CC1CCCC(NC(=O)CN2CCN(Cc3ccc(Cl)cc3)C2=O)C1C (configuration not stated) | 0% (inactive) | 
97 | CC(C)(C)OC(=O)CNC(=O)c1[nH]cnc1C(=O)N[C@@H](Cc1ccccc1)C(=O)OCc1ccccc1 | 0% (inactive) | 
98 | CNC[C@H]1Oc2c(NC(=O)C3CCCCC3)cccc2C(=O)N([C@H](C)CO)C[C@@H]1C | 0% (inactive) | 
99 | O=S(=O)(c1ccc(Br)cc1)c1nc(-c2ccccc2)oc1NCc1cccnc1 | 1.5% (inactive) | 
100 | O=C(NCCN=C1NS(=O)(=O)c2ccccc21)c1ccc(S(=O)(=O)N2CCOCC2)cc1 | 4.3% (inactive) | 
101 | CCCC(=O)Nc1c(O)c2ccccc2[nH]c1=O | 0% (inactive) | 
102 | COC(=O)CN(c1cccc(C(C)=O)c1)S(C)(=O)=O | 0% (inactive) | 
